# Assay outcomes as filed in PubChem BioAssay.
# Sampled rows, rich in hits. Any-hit rate of the full collection: about 17%.
# HepG2 tox – HepG2 cytotoxicity, counter-screen for TGF-b inhibitors | HepG2 CAGA-GFP viability, ATP luminescence, 18 h | Potency, µM (titrated, usually from 46.1 µM), inactives show at the highest dose activity change, negative = cytotoxicity, actives largely listed as cytotoxic | 410,000 compounds, 0.76% hits | AID 588856
#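 HepG2 CAGA-GFP cells (1000/well, DMEM with 1% FBS) received compound, then TGF-beta at 500 pg/mL final, and were incubated 18 hours at 37 degrees C. Viability was read by CellTiter-Glo luminescence. Media-only wells were set as complete cell-killing and DMSO as no toxicity.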
# TDP1 cell noCPT – qHTS for Inhibitors of human tyrosyl-DNA phosphodiesterase 1 (TDP1): qHTS in cells in absence of CPT. DT40 Tdp1-/- hTDP1 cells, no CPT, ATP luminescence, 48 h. Potency, µM (series often up to 46.2 µM), for inactives: at the highest dose activity change, negative = growth inhibition, most hits filed as inhibitors. 420,000 compounds, 15% hits. AID 686978, 2013; also: % is scaled to controls: 0 for no effect and ±100 for the full control effect; nearly all actives have a fitted effect of over 55% in size
#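 Growth kinetics read by CellTiter-Glo luminescence after ≥48 hr at 37 °C. Cells: DT40 Tdp1-/- stably carrying human TDP1, 400 per well, compound exposure in the absence of CPT (DMSO vehicle).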
# TGFb inhibitor – blocks TGF-b signaling. HepG2 CAGA-GFP TGF-b/SMAD3 reporter, GFP fluorescence, 18 h; TGF-beta stimulated, 500 pg/mL final. Potency, µM (doses to about 46.1 µM), inactives show at the highest dose activity, negative = inhibition, most hits filed as inhibitors. 410,000 compounds, 1.2% hits. AID 588855; also: % is scaled to controls: 0 for no effect and ±100 for the full control effect; nearly all actives have a fitted effect of over 65% in size
#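 Inhibition was scored as loss of TGF-beta-induced (500 pg/mL final, 18 hours, 37 degrees C) GFP in HEPG2 cells carrying a CAGA-GFP reporter, in DMEM with 1% FBS. Well GFP was summed per cell; Activity was normalised to unstimulated and stimulated DMSO wells, then concentration-response fitting.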
# ATXN viability – reduces viability in counter-screen for ATXN expression inhibitors; S2 cells (HEK-293 line with an ATXN2-luciferase reporter) viability, CellTiter-Fluor protease fluorescence, 24 h; Potency, µM (doses to about 56.7 µM), most hits filed as cytotoxic; 400,000 compounds, 0.49% hits; also: nearly all actives have a fitted effect of over 40% in size
# DT40 TDP1 CPT – growth inhibition of DT40 Tdp1-/-;hTDP1 cells with camptothecin (screen for TDP1 inhibitors) | Potency, µM (highest dose often 46.2 µM), for the others: at the highest dose activity change, negative = growth inhibition, most hits filed as inhibitors | chicken DT40 Tdp1-/-;hTDP1 cells + 20 nM CPT, ATP luminescence, 48 h | 420,000 compounds, 12% hits; also: % is scaled to controls: 0 for no effect and ±100 for the full control effect; nearly all actives have a fitted effect of over 55% in size
#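 Cell growth measured by CellTiter-Glo luminescence after a minimum 48 h, 37 C compound exposure with 20 nM CPT in Tdp1-knockout DT40 cells stably expressing hTDP1, seeded 400/well; qHTS titration format.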
# ATXN2 expr inh – inhibitors of ATXN2 expression. 360,000 compounds, 0.72% hits. HEK-293 ATXN2-luciferase reporter, luminescence, 24 h. AID 1745845. Potency, µM (doses to about 57 µM), without a hit: top-dose activity change, negative = inhibition, hits mostly inhibitors; also: % is scaled to controls: 0 for no effect and ±100 for the full control effect; nearly all actives have a fitted effect of over 55% in size
#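 ATXN2-luciferase reporter cells (luciferase flanked by upstream and downstream ATXN2 gene portions) were treated 24 h at 37 °C with compounds at up to 57 uM. SteadyGlo luminescence gave expression; GF-AFC fluorescence gave viability.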
# Numbers without * were called inactive; i = inactive; ? = inconclusive; / = not tested or not shown; ! = repeats disagree; [ ] = another dose, or the depositor's remark. Calls follow the shape of the dose curve; as a rule, active = well fitted curve in the direction sought with a large enough effect; inconclusive = small, poorly fitted or top-dose-only effect, or another doubt; inactive = no such curve, though single readings can be large; an effect the other way counts as inactive or inconclusive. Potency is read from the fitted curve at half-maximal effect.
SMILES,HepG2 tox,TDP1 cell noCPT,TGFb inhibitor,ATXN viability,DT40 TDP1 CPT,ATXN2 expr inh
Cc1cc(C)c[n+](CC(=O)c2ccc(C)c([N+](=O)[O-])c2)c1,-40%,19%,-25%,i,2%,37%
Cc1ccc([N+](=O)[O-])cc1N=Nc1c(C)[nH]n(C(N)=S)c1=O,-15%,-1%,?,?,-8%,/
COc1ccc(NS(=O)(=O)c2c(C)[nH]c(=O)[nH]c2=O)cc1OC,5%,-12%,4%,i,-1%,/
CC(C)C[C@H]1CN(CCCC[C@H]2CNC(=O)C(=O)N2CCC2CCCCC2)C(=O)C(=O)N1CCc1ccccc1,/,18µM*,/,i,?,16%
COc1ccc(C(=O)c2ccc(N(C)C)cc2)c2ccccc12,-16%,1.5µM*,?,i,1µM*,50%
CN(Cc1ccccc1)C(=O)C1CCN(S(=O)(=O)c2cc([N+](=O)[O-])ccc2Cl)CC1,-11%,23µM*,2%,i,?,-10%
Nc1ccccc1-n1c(=O)n(Cc2ccccc2F)c(=O)c2[nH]cnc21,-2%,21µM*,1%,i,?,10%
COCCCNc1ncnc2sc3c(c12)CCC(C)C3 (centres undefined),-22%,23µM*,1%,i,?,1%
CC(C)(C)n1nnnc1C(c1ccccn1)N(Cc1ccccc1)Cc1ccc(Cl)cc1 (centres undefined),-23%,?,-3%,?,?,?
CC(=O)c1cccc(-c2ccnc3c2CC(C(=O)NCC2CC2)O3)c1 (centres undefined),-8%,?,3%,i,23µM*,-6%
CCOC1=C2[C@@H](CN(S(=O)(=O)c3ccc(C)cc3)[C@H]2c2cccc3ccccc23)[C@H]2C(=O)N(c3ccccc3)C(=O)[C@H]2C1,-6%,-23%,-14%,i,1%,5%
O=C(Nc1ccccc1)c1ccc2nc(-c3ccco3)c(-c3ccco3)nc2c1,-21%,23µM*,-12%,i,21µM*,4%
CCOC(=O)c1c(-c2ccccc2)csc1NC(=O)C(C)NCCCN1CCOCC1 (centres undefined),-28%,?,-1%,i,?,-5%[11.3 µM]
CNC(=O)c1nc(C)n(-c2ccc(Cl)cc2Cl)n1,-5%,?,-14%,i,12µM*,-5%
COc1ccc(C(=O)CCC(=O)O)c2ccccc12,/,-10%,/,/,1%,/
CCN(CC)c1ccc(/C=N\NC(=O)c2cccc3cc[nH]c23)cc1,-4%,2.9µM*,-25%,/,5.2µM*,-5%
O=C(c1cccc(F)c1F)N1CCOc2ccc(CN3CCC(Oc4cccnc4)CC3)cc2C1,/,?,/,i,-14%[9.04 µM],/
COc1cccc(C(=O)NCC(c2cccnc2)N2CCN(c3ccccc3OC)CC2)c1 (centres undefined),-34%,23µM*,-8%,?,21µM*,0%
N=c1c2c(n(Cc3ccc(Br)cc3)c3c1CCC3)CCCC2,-17%,0.52µM*,?,i,0.92µM*,?
COc1ccc2nc(C)cc(SCC(=O)N/N=C/c3ccc(O)c(O)c3)c2c1,-32%,29µM*,1%,i,?,23%
CCOC(=O)C(C)Oc1cccc2c(=O)n(CC(=O)NCc3ccccc3)ccc12 (centres undefined),-59%,0.92µM*,?,?,0.58µM*,1%
O=S(=O)(NCC1CCCO1)c1ccc(-c2ccc(Cl)cc2)cc1 (centres undefined),-18%,13µM*,-22%,i,12µM*,-21%
CC(C)Sc1ncc(Cl)c(C(=O)Nc2ccc(S(=O)(=O)N3CCCCC3)cc2)n1,3%,18µM*,-2%,i,18µM*,3%
CCOc1cc(C(=O)Nc2ccc3c4c(cccc24)C(=O)N3CC)cc(OCC)c1OCC,-16%,23µM*,-3%,i,?,36%
CCOc1cc(CNCC2CCCO2)cc(Br)c1OCC(N)=O (centres undefined),-11%,-13%,?,i,-13%,-1%
SMILES,HepG2 tox,TDP1 cell noCPT,TGFb inhibitor,ATXN viability,DT40 TDP1 CPT,ATXN2 expr inh
COc1ccc(Cl)c(Cn2c(NCCN)nc3c2c(=O)n(C)c(=O)n3C)c1,-80%,?,0%,?,?,-9%
O=C1c2ccccc2C(=O)N1CCc1ccccc1,-4%,?,-9%,i,?,48%
CN[C@H]1C[C@H]2c3[nH]c4ccc(-c5cccc(C)c5)cc4c3CCN2C[C@H]1[C@H](C)O,-124%,12µM*,?,/,7.3µM*,?
CCOC(=O)NC(N(O)c1cccc(Cl)c1)C(Cl)(Cl)Cl (centres undefined),1%,-18%,-29%,i,?,-5%
CCn1c(/C(C#N)=N/O)nc2ccccc21,4%,3%,17%,?,6%,-3%
COc1ccc(C(=O)Nc2cnc3sc(C)nn3c2=O)cc1,19%,-15%,1%,i,7%,-15%
COc1cc(CN2CCOc3ccc(CN4CCN(CCO)CC4)cc3C2)ccc1F,/,-15%,/,?,6%[9.04 µM],/
Cc1ccc(NC(=O)c2ccc(OC(F)(F)F)cc2)cc1S(=O)(=O)N(C)C,-33%,26µM*,?,i,?,-26%
Cc1ccc(NC(=O)Cn2c(=O)n(CCCC(=O)NCc3ccc4c(c3)OCO4)c(=O)c3ccccc32)cc1,-12%,?,-11%,i,?,8%
C=CCN1C(=O)c2ccc(C(=O)N(CCOC)c3c(N)n(CCCC)c(=O)[nH]c3=O)cc2C1=O,1%,-2%,3%,?,4%,-4%
COc1ccc(CCNc2ncnc3c2nnn3Cc2ccccc2)cc1OC,-2%,?,3%,i,23µM*,181%
Cc1ccc(S(=O)(=O)c2nc(-c3cccc(C)c3)oc2N2CCCCC2)cc1,-31%,23µM*,-18%,i,?,0%
COc1ccc(C(CC(=O)c2ccc(O)cc2)S(=O)(=O)c2ccc(C)cc2)cc1 (centres undefined),-36%,?,-7%,i,-7%,74%
